# Rows were chosen to be rich in hits. Some 8.5% of all compounds tested hit in one or more screens of this group.
# RGS12 GoLoco inh: RGS12 GoLoco-Gai1 interaction inhibition | Gai1:RGS12 GoLoco peptide FP, rhodamine, 10 min | Potency, µM (doses to about 61.6 µM), hits mostly inhibitors | 0.44% of 230,000 active; active means well fitted inhibition curve with a large enough effect, not every such curve was filed as active; inactive means no such curve, though single readings can be large or run the other way; further: nearly all actives have a fitted effect of over 30% in size
# Target sequence (P63096 whole entry, looked up): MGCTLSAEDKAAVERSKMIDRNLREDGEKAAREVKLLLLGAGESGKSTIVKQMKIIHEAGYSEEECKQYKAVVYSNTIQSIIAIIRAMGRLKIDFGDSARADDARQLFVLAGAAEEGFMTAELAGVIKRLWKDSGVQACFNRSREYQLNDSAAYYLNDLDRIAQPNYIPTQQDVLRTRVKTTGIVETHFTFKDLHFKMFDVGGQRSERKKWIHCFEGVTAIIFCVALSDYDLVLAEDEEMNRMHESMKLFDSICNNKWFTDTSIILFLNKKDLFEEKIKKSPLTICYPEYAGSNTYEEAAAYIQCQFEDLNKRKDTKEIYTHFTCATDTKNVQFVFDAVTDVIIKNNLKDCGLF
# FBPA coupling cs: counter-screen for Giardia aldolase inhibitors: coupling enzyme system | AID 2472 | coupling enzyme system counterscreen, AmpLite Red fluorescence | activity change, negative = inhibition, % at 58.2 µM, hits read low | 0.67% of 290,000 active; in the data active means activity change below about -30%
#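 First, compound is pin-transferred into glyceraldehyde-3-phosphate coupling-enzyme reagent at 57.5 uM final and held 10 min at RT. Next, substrate, coupling system and AmpLite Red are added. After 20 min RT, fluorescence (525/598 nm) is read.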
# NPSR antagonist: blocks cAMP signaling of the human neuropeptide S receptor; Q6W5P4; CHO-NPSR cells, cAMP TR-FRET, antagonist mode; Potency, µM (top dose mostly 38.3 µM), most hits filed as inhibitors; 1% of 220,000 active; AID 1461; further: nearly all actives have a fitted effect of over 50% in size
# JMJD2E inh: JMJD2E (human) inhibition; 1.6% of 230,000 active; AID 2147; JMJD2E catalytic domain, FDH-coupled NADH fluorescence (FDH is formaldehyde dehydrogenase); Potency, µM (top dose mostly 57.1 µM), usual class: inhibitors; B2RXH2; active means well fitted inhibition curve with a large enough effect, not every such curve was filed as active; inconclusive means small, poorly fitted or top-dose-only effect, or another doubt; inactive means no such curve, though single readings can be large or run the other way; further: nearly all actives have a fitted effect of over 50% in size
# Target sequence (B2RXH2 1-337 limits assumed): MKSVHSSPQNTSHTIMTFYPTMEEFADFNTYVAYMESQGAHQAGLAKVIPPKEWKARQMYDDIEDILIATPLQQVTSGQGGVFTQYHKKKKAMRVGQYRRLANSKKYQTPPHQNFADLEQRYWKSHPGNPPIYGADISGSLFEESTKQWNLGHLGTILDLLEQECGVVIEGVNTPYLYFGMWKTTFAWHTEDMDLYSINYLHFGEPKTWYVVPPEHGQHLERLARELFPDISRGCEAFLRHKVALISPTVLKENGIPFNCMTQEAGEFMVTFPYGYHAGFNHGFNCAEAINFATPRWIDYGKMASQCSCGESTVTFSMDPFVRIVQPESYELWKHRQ
# ALDH1A1 inh: inhibitors of human aldehyde dehydrogenase 1A1; P00352; Purified ALDH1A1, NADH fluorescence, propionaldehyde substrate; Potency, µM (doses to about 75.3 µM), most hits filed as inhibitors; 7.3% of 220,000 active; AID 1030; active means well fitted inhibition curve with a large enough effect, not every such curve was filed as active; inconclusive means small, poorly fitted or top-dose-only effect, or another doubt; inactive means no such curve, though single readings can be large or run the other way
# Sfp PPTase inh: inhibitors of Bacillus subtilis Sfp phosphopantetheinyl transferase. Q9F4F7. Biochemical Sfp PPTase activity, qHTS. Potency, µM, actives largely listed as inhibitors. 3.5% of 310,000 active. AID 1490;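 further: the enzyme is Sfp with the accession as filed and its product quenches rhodamine fluorescence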
#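 Reaction rates are the 30-min fluorescence difference (ex 525, em 598 nm) in wells containing 15 nM Sfp, 5 uM rhodamine-CoA and 12.5 uM BHQ-2-YbbR at pH 7.6 with 10 mM MgCl2.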
# Hits are given with their value; - = inactive; ? = inconclusive; . = not tested or not shown; [ ] = dose if it differs, or a comment. Unless noted, the call rests on the fitted dose curve; in most records, active means well fitted curve in the direction sought with a large enough effect; inconclusive means small, poorly fitted or top-dose-only effect, or another doubt; inactive means no such curve, though single readings can be large; an effect the other way counts as inactive or inconclusive.
SMILES,RGS12 GoLoco inh,FBPA coupling cs,NPSR antagonist,JMJD2E inh,ALDH1A1 inh,Sfp PPTase inh
Cc1cc(C)nc(N(C#N)CC(=O)c2ccccc2)n1,-,-,-,-,28µM,-
O=[N+]([O-])c1ccc(NCCO)c(OCCO)c1,-,.,.,.,-,.
Cc1ccc(N2CSC3=C(C#N)C(c4cccs4)CC(=O)N3C2)cc1 (configuration not stated),-,-,-,?,8.91µM,1.41µM
CC(C)Cn1c(N)c(C(=O)COC(=O)c2c(F)cccc2F)c(=O)n(C)c1=O,-,-,-,-,11µM,-
O=C(NC(=S)Nc1cc(-c2nc3ccccc3[nH]2)ccc1Cl)c1ccc2c(c1)OCO2,-,-,-,?,8.9µM,?
Fc1ccc(N2Cc3ccsc3C=N2)cc1,-,-,-,-,-,-
O=S(=O)(c1cc(Cl)ccc1Cl)N1CCCC1,-,-,-,-,0.089µM,-
O=C(c1cc(=O)[nH]c2ccccc12)N1CCN(c2ccc([N+](=O)[O-])cc2)CC1,-,-,-,-,2.99µM,-
CCc1cc(SC#N)cc(CC)c1NC(=O)CCl,-,-,-,-,14.1µM,-
COc1c(Cl)cc(C(=O)Nc2ccccc2-c2ccccc2)cc1Cl,-,-,-,?,13µM,-
CCOc1cccc2cc(C(=O)N3CCN(C/C=C/c4ccccc4)CC3)c(=O)oc12,-,-,-,-,14µM,-
O=C(O)c1cc(-c2ccc(/C=N/Nc3ccc([N+](=O)[O-])cn3)o2)ccc1Cl,-,-,-,?,?,44.7µM
COc1ccc(CCNC(=O)CSc2n[nH]c(N)n2)cc1OC,.,-,.,.,.,-
COc1cccc(C2(O)CCN(C(=O)C3CC3)CC2)c1,-,-,-,-,22.4µM,-
O=C(Nc1ccccc1)c1ccc(N2CCN(c3ccccc3)CC2)c(S(=O)(=O)N2CCOCC2)c1,-,-,-,?,?,-
COc1cc(/C=N/NS(=O)(=O)c2ccc(C(C)(C)C)cc2)cc([N+](=O)[O-])c1O,-,-,-,-,7.9µM,-
CCOc1ccc2[nH]c(=O)c(C(c3nnnn3Cc3ccco3)N3CCN(C)CC3)cc2c1 (configuration not stated),-,-67,?,?,?,-
O=C(/C=C/c1ccccc1)Nc1nnc(-c2ccco2)o1,-,-,-,?,?,-
CC(C)(C)c1ccc(C(=O)N2CCN(Cc3ccccc3)CC2)cc1,.,-,.,.,.,-
CC(=O)c1ccc(C(=O)N2CCCC(CCC(=O)N(C)CCc3ccccn3)C2)s1 (configuration not stated),-,-,-,-,?,-
N#Cc1cc(Oc2cccc3cccnc23)c(-n2nnc3ccccc32)cc1C#N,.,-,?,31.6µM,-,50.1µM
CCOC(=O)C(C)N1C(=O)S/C(=C/c2ccc3c(c2)n(C)c(=O)n3C)C1=O (configuration not stated),-,-,-,-,-,-
O=c1ccc(-c2nc3ccccc3n2Cc2ccc(Cl)cc2)c[nH]1,.,-,.,.,.,-
CC(C)CC(=O)N1CCN(c2ccc([N+](=O)[O-])cc2Cl)CC1,-,-,-,-,32µM,-
Cn1c(CN2CCCC2)c(C#N)c2ccccc21,-,-,-,-,-,-
SMILES,RGS12 GoLoco inh,FBPA coupling cs,NPSR antagonist,JMJD2E inh,ALDH1A1 inh,Sfp PPTase inh
Oc1ccc(/C=N/n2c(C3CCCCC3)n[nH]c2=S)c(O)c1,.,-,.,.,.,0.18µM
CCn1c(CSc2nnc(-c3ccncc3)n2C)nc2cc(C(=O)O)ccc21,14µM,-,-,?,.,-
CCC1=C2CC[C@H]3C(=O)NC(=O)[C@H]3[C@H]2[C@@]2(C)C(=O)N(CC3CC3)C(=O)N2C1=O,-,-,.,-,-,-
Cc1ccc(NC(=O)CSc2nnc(CNC(=O)c3ccco3)o2)cc1Cl,.,-,.,.,.,-
O=C(NCc1ccccn1)C(=O)Nc1nc(C23CC4CC(CC(C4)C2)C3)cs1,-,-,-,-,?,-
O=C(NCc1ccco1)/C(=C\c1ccco1)NC(=O)c1ccco1,-,-,-,-,.,44.7µM
CCCC(=O)Nc1nnc(-c2ccco2)s1,-,-,-,?,?,32µM
O=C(CSc1nc2c(cnn2-c2ccccc2)c(=O)[nH]1)N1N=C(c2cccs2)CC1c1ccc(F)cc1 (configuration not stated),-,-,-,4µM,?,-
Cc1cc(C)nc(SCc2csc(N)n2)n1,.,-,-,-,?,35µM
CN(CC(=O)Nc1ccc(S(=O)(=O)N2CCCC2)cc1)Cc1ccc(Cl)cc1Cl,-,-,-,-,?,-
Cc1sc(N)nc1-c1ccc2c(c1)OCCO2,.,-,.,.,.,79µM
C/C(=N\NC(=O)c1ccc(-c2ccccc2)cc1)c1ccco1,.,-,.,.,.,-
CCN(CC)c1ccc(NC(=O)c2ccc(=O)[nH]c2)cc1S(=O)(=O)Nc1ccccc1OC,-,-,-,?,3.98µM,14.1µM
NC(=S)N/N=C/c1c[nH]c2ccc(OCc3ccccc3)cc12,.,-,.,.,.,32µM
Cc1cccc(OCC(=O)NCCCNC(=O)c2ccco2)c1,.,-,.,.,.,-
Oc1ccc(/C=N/Nc2ccccc2)cc1,-,-,-,-,20µM,-
CSc1nc(C)c(C(=O)Nc2ccccc2)c(-c2ccco2)c1C#N,-,-,-,-,.,-
Cc1c(Cl)cccc1S(=O)(=O)Nc1ccnn1C,-,-,-,-,.,-
CC(=O)Nc1ccc(S(=O)(=O)N(Cc2ccco2)Cc2cc3ccccc3[nH]c2=O)cc1,.,.,.,.,.,-
O=C(NCCc1ccc(C(F)(F)F)cc1)C1CCC(=O)N(CCCc2ccccc2)C1 (configuration not stated),.,-,.,.,.,-
COc1ccc(NC(=O)N2CCCC3(CCN(C(C)=O)CC3)C2)cc1,-,-,.,.,-,-
Cc1ccc(/C=N/n2c(-c3cccnc3)n[nH]c2=S)o1,-,-,-,?,.,56µM
Cc1ccc(S(=O)(=O)N(C)C)cc1NC(=O)c1cncc(Br)c1,-,-,-,-,?,-
CCOC(=O)C1=C(C)OC(N)=C(C#N)C1c1cccc(C)c1 (configuration not stated),-,-,-,-,?,-
O=S(=O)(c1ccc(N=C2NN=C(c3cc(F)ccc3F)CS2)cc1)N1CCOCC1,-,-,-,-,28.2µM,-
